Source: ChEMBL document CHEMBL3988442, “University of Dundee, Small-Polar-MMV Screening Library” (2021)
Screen size: about 48,000 compounds; about 13,000 (27%) showed an effect of 50% or more. The list shows a part of the results.

System: Wolbachia pipientis
Experiment: Anti-Wolbachia Cell-Based Screen
Assay type: functional
Design: scale not given: in the data most compounds retested in dose-response had high values
Details: 5 µM

Point of comparison: O=C(c1ccno1)N1CCC2(CC(=O)N(c3ccc4c(c3)OCO4)C2)C1 (stereo not given), “Percent Effect” value -9.598%. Against it:
- O=C(O)[C@@H]1CN(C2CCCCC2)C[C@H]1C1CC1 — higher, 8.818%
- CCS(=O)(=O)N1CCC(CSc2ccccc2)C1 (stereo not given) — higher, -7.795%
- CNC(=O)C(C)(C)N1CCC[C@H]1C(=O)NCCN1CCOCC1 — higher, 8.557%
- CC(=O)NCc1nnn2c1CN(c1ncccn1)CCC2 — higher, 96.74%
- COCc1nnn2c1CN(C(=O)c1c[nH]cn1)CCC2 — higher, -0.6058%
- CCc1ccc(C(=O)N2CCCn3nnc(Cn4cccn4)c3C2)cc1 — higher, 1.938%
- CC(=O)NCc1nnn2c1CN(c1ncc(C)cn1)CCC2 — higher, 101.7%
- O=C(O)C(F)(F)F.OCCOCc1nnn2c1CN(c1ncccn1)CCC2 — higher, 8.15%
- CCS(=O)(=O)N1CCCn2nnc(CNC(C)=O)c2C1 — higher, 115.8439%
- O=C(O)C(F)(F)F.c1ccc(OCc2nnn3c2CN(c2ncccn2)CCC3)nc1 — lower, -15.4%
- COc1cccc(-c2noc(-c3ccc(NCC(C)C)nc3)n2)c1OC — lower, -21.63%
- CCN1CCC(c2nnc(CN3CCCC3)n2C2CC2)CC1 — higher, -1.245%
- Cc1cnn(C2CN(c3nc(C)cc(N(C)C)n3)C2)c1 — lower, -14.5%
- Cc1cc(N(C)C)nc(N2CCn3c(C)nnc3C2)n1 — higher, -0.4749%
- Cc1nc(N(C)C)cc(C2(C)CCNCC2)n1 — higher, 111%
- Cc1cc(N(C)C)nc(C2(C)CCCNC2)n1 (stereo not given) — higher, 102.5%
- Cc1cc(N(C)C)nc(C2(C)CCNCC2)n1 — higher, 87.74%
- CN(Cc1ccc2nsnc2c1)C(=O)CCc1cc2n(n1)CCCNC2 — lower, -10.43%
- COCc1cc(N(C)Cc2ccccn2)nc(C(C)(C)C)n1 — higher, -4.697%
- O=C(COc1ccccc1N1CCCC1)N1CCN[C@H]2CS(=O)(=O)C[C@H]21 — higher, -3.795%
- O=C(CCc1ccccc1Br)N1CC(S(=O)(=O)C2CCCCC2)C1 — higher, 3.843%
- Cc1noc(CNc2ccc(OC(F)F)cc2OC(F)F)n1 — lower, -10.63%
- Cc1n[nH]c(C)c1CN1CCC(c2cc(C(C)C)n[nH]2)CC1 — higher, 7.572%
- CC(=O)N1CCC(CN2CCN(Cc3nccn3C)C(C)C2)CC1 (stereo not given) — higher, -3.409%
- Cc1n[nH]c(C)c1-c1nccnc1CC1CCN(S(C)(=O)=O)C1 (stereo not given) — higher, 111.1%
- Cc1noc2ncc(C(=O)NCC3CCN(C(C)C)C3)cc12 (stereo not given) — lower, -9.955%
- Cc1n[nH]c(C)c1-c1nccnc1CC1CCN(C(C)C)CC1 — higher, 127%
- CC(=O)N1CCC(Cc2nccnc2-c2c(C)n[nH]c2C)C1 (stereo not given) — higher, 110.3%
- CS(=O)(=O)N1CCC(CSc2ccccc2)C1 (stereo not given) — higher, 7.413%
- Cc1n[nH]c(C)c1-c1nccnc1CC1CCCN(C)C1 (stereo not given) — higher, 113%
- CC(=O)N1CCC(NC(=O)NCCCc2cn[nH]c2C)CC1 — higher, -4.714%
- Cc1ccc(CN(Cc2ccccn2)C(=O)CCC2CCCN(C)C2)s1 (stereo not given) — higher, -9.083%
- CN1CCCC(N2CCN(c3cc(C(F)(F)F)ccn3)CC2)C1 (stereo not given) — lower, -11.03%
- CS(=O)(=O)N1Cc2nccn2CC(CN2CCCC2=O)C1 (stereo not given) — lower, -14.04%
- CN1CCCCC1CCC(=O)NCCSc1cnn[nH]1 (stereo not given) — lower, -30.14%
- CCOC(=O)C1CN(C(=O)COC)Cc2ncn(CC)c21 (stereo not given) — higher, -5.507%
- Cc1n[nH]c(C)c1-c1nccnc1CC1CCNC1 (stereo not given) — higher, 100.9%
- COCC(=O)N1CCC(Cc2nccnc2-c2c(C)n[nH]c2C)C1 (stereo not given) — higher, 109.3%
- CC1CCCCN1C(=O)Cn1cnc(C#N)n1 (stereo not given) — higher, -6.637%
- CS(=O)(=O)N1CC(c2nc[nH]n2)c2cc(C(=O)NC3CCCC3)ccc21 (stereo not given) — higher, 0.6803%
- Cc1nn(CCO)cc1CN1CCCC1c1nc2c(C)cccc2[nH]1 (stereo not given) — higher, -6.904%
- CCN(CC)S(=O)(=O)N1CCCC1C(=O)N1CCSCC1 (stereo not given) — higher, 22.8%
- CNS(=O)(=O)c1cccc(S(=O)(=O)Nc2ncc(C)s2)c1 — higher, 2.588%
- COc1c(C2CCCN2Cc2cn3ccsc3n2)c(C)nn1C (stereo not given) — higher, 3.624%
- Cc1nn(C)c(Cl)c1C1CCCN1Cc1cn2ccsc2n1 (stereo not given) — higher, 41.71%
- Cc1nn(C)cc1CN1CCCC1c1cccc(Nc2nccs2)n1 (stereo not given) — higher, 88.47%
- Cc1ncc(CO)c(CN2CCCC2c2nc3c(C)cccc3[nH]2)c1O (stereo not given) — higher, 7.788%
- Cc1nonc1NC(=O)C1SCCc2sccc21 (stereo not given) — lower, -12.22%
- CCc1cnc(C)nc1NC(CC)c1cnn(C)c1 (stereo not given) — higher, -1.737%
- Cc1cccc(CN2CCC3(CCCN(Cc4cnn(C)c4)C3)C2=O)n1 (stereo not given) — higher, 94.18%
- Cn1cc(CN2CCCC3(CCN(Cc4ccncc4)C3=O)C2)cn1 (stereo not given) — higher, 102%
- Cc1cccc(CN2CCCC3(CCN(CC(=O)N(C)C)C3=O)C2)n1.O=C(O)C(F)(F)F (stereo not given) — lower, -13.27%
- Cc1cnc(CNC(=O)CC2CCc3ccccc32)cn1 (stereo not given) — higher, 1.8%
- CN(Cc1ccco1)C(=O)CN1CCCC1Cn1cncn1 (stereo not given) — higher, 107%
- CN(Cc1ccco1)C(=O)CN1CCCCC1Cn1cccn1 (stereo not given) — higher, 4.659%
- Cc1ccc(-c2nc(CN3CCOC(Cn4cccn4)C3)cs2)o1 (stereo not given) — lower, -10.9%
- Cc1ccc(CN(C)C(=O)CN2CCCC2Cn2cccn2)o1 (stereo not given) — higher, 15.96%
- CN(Cc1ccco1)C(=O)CN1CCOC(Cn2cccn2)C1 (stereo not given) — higher, 126.4%
- CN(Cc1ccco1)C(=O)CN1CCCC1Cn1cccn1 (stereo not given) — higher, -1.962%
- CN(Cc1ccco1)C(=O)CN1CCOC(Cn2cncn2)C1 (stereo not given) — higher, 96.26%
- CN(Cc1ccco1)C(=O)CN1CCCCC1Cn1cncn1 (stereo not given) — higher, -0.1414%
- Cc1ccc(CN(C)C(=O)CN2CCOC(Cn3cccn3)C2)o1 (stereo not given) — higher, 114.2%
- Cc1ccc(CN(C)C(=O)CN2CCCCC2Cn2cncn2)o1 (stereo not given) — higher, -8.08%
- Cc1ccc(CN(C)C(=O)CN2CCOC(Cn3cncn3)C2)o1 (stereo not given) — higher, -4.818%
- Cc1ncsc1CN1C[C@@H]2COC[C@]2(COc2ccc(C#N)cn2)C1 — higher, -4.86%
- COc1ccc(Cl)cc1C(=O)N(C)Cc1cc(C)on1 — higher, -1.731%
- COCc1cc(N2CCc3onc(-c4cccc(OC)c4)c3C2)ncn1 — higher, -6.434%
- Cc1nc(C)c(CNCC2CCCn3ccnc32)s1 (stereo not given) — lower, -11.09%
- O=C(Nc1ncn(Cc2cccc(Br)c2)n1)C1CCC1 — higher, 6.264%
- O=C(CN1CCOC(Cn2cccn2)C1)NCCc1ccc(F)cc1 (stereo not given) — higher, -2.964%
- Cc1ccccc1CN(C)C(=O)CN1CCOC(Cn2cccn2)C1 (stereo not given) — higher, 111%
- Cc1nnc(NC(=O)CN2CCOC(Cn3cccn3)C2)s1 (stereo not given) — lower, -11.4%
- CN(Cc1ccc(F)cc1)C(=O)CN1CCOC(Cn2cncn2)C1 (stereo not given) — higher, -5.304%
- O=C(CN1CCOC(Cn2cccn2)C1)Nc1ccncc1 (stereo not given) — higher, -3.889%
- CN(Cc1ccc(F)cc1)C(=O)CN1CCOC(Cn2cccn2)C1 (stereo not given) — higher, 121.8%
- CCN(CCC(F)(F)F)C(=O)Nc1cccc(N2CCOCC2)c1 — lower, -10.51%
- CC1CCN(CC(O)CNc2ccccn2)CC1 (stereo not given) — higher, -1.4%
- CCC(=O)N1CCC(Cc2cc(Nc3ncccn3)ncn2)CC1 — higher, 93.47%
- CN1CCC(Cc2cc(Nc3ncccn3)ncn2)CC1 — higher, -2.002%
- CN1CCC(Cc2cc(Nc3ccccn3)ncn2)CC1 — higher, 68.08%
- N#CCCN(Cc1cccnc1)C(=O)c1ccn(-c2ccccc2)n1 — higher, 1.241%
- COc1ccc(/C=C/CN2C[C@H]3CC[C@@H]2CN(S(=O)(=O)N(C)C)C3)cc1 — higher, 13.82%
- C[C@H](O)CNc1cc(-c2ccncc2)ncn1 — higher, 115%
- CC(C)c1cc(NCC2(CO)CCCC2)ncn1 — higher, 7.781%
- CC(C)c1cc(NCC(O)c2ccncc2)n2nccc2n1 (stereo not given) — higher, -8.35%
- C[C@H](O)CNc1cc(-c2ccccc2)ncn1 — higher, 111.5%
- C[C@H](O)CNC(=O)c1cnc(-c2ccccc2)nc1O — lower, -14.22%
- COc1cc(NCC(c2ccccn2)N(C)C)ncn1 (stereo not given) — higher, 0.2576%
- Cc1ccc(C)c(C(O)Cn2cc(Cl)c(=O)[nH]c2=O)c1 (stereo not given) — higher, 3.012%
- CCn1nccc1CNC(=O)Cn1cc2c(n1)c(C)nn2C(C)C — higher, 116.7%
- CCn1nccc1CNC(=O)C1CCCC1 — higher, 10.33%
- COCCNC(=O)N1CCOCC1c1c(C)nn(C)c1C (stereo not given) — lower, -9.833%
- COCCNC(=O)Cn1cc2c(n1)c(C)nn2C — higher, 124.1%
- CCn1nccc1CNC(=O)C(C)n1cc2c(n1)c(C)nn2C (stereo not given) — higher, 13.18%
- COCCNC(=O)Cn1cc2c(n1)c(C)nn2C(C)C — higher, 92.82%
- COCCNC(=O)C(C)n1cc(Br)cn1 (stereo not given) — higher, 8.857%
- COCCNC(=O)Cn1nc(C(C)C)c2cnn(C(C)(C)C)c2c1=O — higher, -0.4126%
- COCCNC(=O)c1cnc(C)nc1C — lower, -12.85%
- O=C(NCc1cnc2n1CCN(Cc1cccs1)C2)c1ccno1.O=C(O)C(F)(F)F — lower, -34.76%
- CC(C)(C)c1noc(CCC(=O)N2CCNC(=O)C2)n1 — lower, -18.81%
- CC(C)Cc1ncc2c(n1)CN(c1cc(N)nc(N)n1)C2 — higher, 16.38%
- Cc1ccc(C(C(=O)N(C)CCc2cn[nH]c2)N(C)C)cc1 (stereo not given) — higher, 3.285%
- CN(CCc1cn[nH]c1)C(=O)CCc1ccc(Cl)cc1 — higher, 144.4%
- CN(CCc1cn[nH]c1)C(=O)C(c1ccc(F)cc1)N(C)C (stereo not given) — higher, -6.005%
- CC(=O)N1CCN(CCNc2snc(Cl)c2C#N)CC1 — higher, 4.799%
- COCCCC(=O)NS(=O)(=O)c1ccc2c(c1)OCCCO2 — higher, -8.462%
- Cc1ccc(N(CCC#N)C(=O)CCc2cccnc2)cc1C — higher, 98.05%
- CCC(C)N(Cc1cccnc1)Cc1ccc2c(c1)OCCO2 (stereo not given) — higher, 9.848%
- COCCC(=O)N(CCC#N)c1ccc2c(c1)OCCO2 — higher, 95.73%
- c1cncc(CCc2nc(C3CC3)nn2-c2ccc3c(c2)OCCO3)c1 — higher, -5.22%
- N#CCCN(C(=O)CCc1cccnc1)c1ccc2c(c1)OCCO2 — higher, 88.06%
- N#CCCN(Cc1cccnc1)C(=O)Cc1ccc(-n2cnnn2)cc1 — higher, -0.659%
- N#CCCN(Cc1cccnc1)C(=O)c1cccc(-n2cnnn2)c1 — lower, -18.3%
- CC(C)(NCC(=O)NCCC#N)c1ccc2c(c1)OCCO2 — higher, 4.777%
